Screens (PubChem)
PrPC surface inh – cell surface PrPC inhibition, primary TR-FRET screen | inhibition, % at 13.8 µM | P04156 | 0.43% of 370,000 active | TR-FRET read-out | AID 720596; in the data active = inhibition above about 24%; also: 0% = median of the test wells and 100% = reference compound wells
PrP 5UTR inh – suppresses PrP 5' UTR mRNA reporter expression; cell-based PrP 5' UTR mRNA reporter, plate reader; inhibition, % (test concentration not listed); 0.35% of 340,000 active; in the data active = inhibition above about 52%; also: 0 = median of the neutral control wells
GDH-TPI counter – GDH-TPI coupled enzyme inhibition counter-screen; GDH-TPI coupled enzyme counterscreen, NADH absorbance; inhibition, % at 4.8 µM; 1.2% of 360,000 active; in the data active = inhibition above about 30%;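 also: 0% = DMSO wells and 100% = wells lacking the enzyme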
PfHsp40 yeast – restores yeast growth despite PfHsp40 toxicity | growth rescue, % at 12.5 µM | 0.68% of 340,000 active | S. cerevisiae expressing PfHsp40, growth rescue, ATP luminescence; in the data active = growth rescue above about 28%, passing the limit was not always enough;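 also: yeast W303a lacking pdr1 and pdr3 grown in galactose medium; growth measured after three days at 30 °C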
BJeLR lethal – BJeLR cell viability loss; 0.17% of 300,000 active; inhibition, % (no concentration beside the values); AID 1554; BJeLR (HRASV12) viability, CellTiter-Glo ATP luminescence, 48 h; in the data active = inhibition above about 50%
FBA Mtb inh – inhibits M. tuberculosis FBA enzyme; purified M. tuberculosis FBA, fluorescence read-out; P9WQA3; inhibition, % at 1 µM; 2.3% of 360,000 active; in the data active = inhibition above about 27%;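 also: 0% = vehicle and 100% = reference inhibitor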
Target sequence (P9WQA3 whole entry, looked up): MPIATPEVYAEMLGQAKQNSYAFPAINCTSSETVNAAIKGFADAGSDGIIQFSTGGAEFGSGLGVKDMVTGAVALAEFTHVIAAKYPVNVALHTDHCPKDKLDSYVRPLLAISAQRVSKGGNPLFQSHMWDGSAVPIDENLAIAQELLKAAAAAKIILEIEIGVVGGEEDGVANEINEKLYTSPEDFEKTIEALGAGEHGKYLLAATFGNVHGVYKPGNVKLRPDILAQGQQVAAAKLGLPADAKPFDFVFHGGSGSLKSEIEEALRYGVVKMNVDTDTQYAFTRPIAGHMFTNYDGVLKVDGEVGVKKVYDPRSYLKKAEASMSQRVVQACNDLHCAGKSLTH
* marks the source's active call; other numbers are inactive results; nt = no result shown. Shown are actives, neighbours in structure and some others; about 4.5% of the full set was active somewhere.

SMILES	PrPC surface inh	PrP 5UTR inh	GDH-TPI counter	PfHsp40 yeast	BJeLR lethal	FBA Mtb inh
CC(=NNC(=S)Nc1ccccc1Cl)c1ccccn1	18.4	26.9	18.8	199.9*	nt	3.5
Cc1cccc(Nc2nc(N)nc(N)c2N=O)c1	-46.1	-8.4	30.7*	1.5	nt	-1.2
Cc1nc2ccccn2c1C(=O)NC1CCCC1	7.1	-3.6	1.3	0.5	7.5	5.8
Cc1c(OC(C)C(=O)NC2CC(C)(C)NC(C)(C)C2)ccc2c3c(c(=O)oc12)CCC3 (stereo unspecified)	-10.0	-10.2	7.6	-0.3	-4.9	20.0
O=C(O)c1cccc(Cn2c(Cl)c(/C=N/NC(=O)c3ccccc3)sc2=O)c1	-14.2	-9.3	55.5*	-0.5	7.0	-7.0
O=C1N(Cc2ccccc2)c2ccccc2C12CCCc1sc(CCc3ccccc3)nc12 (stereo unspecified)	6.2	nt	nt	nt	nt	nt
COC(=O)c1c(N)n(CCCN2CCOCC2)c2nc3ccccc3nc12	-7.1	-23.9	1.9	0.0	-2.9	157.8*
CC(=O)NCC1COc2ccccc2O1 (stereo unspecified)	3.7	-20.2	3.8	0.9	-2.4	-3.0
Cc1n[nH]c(C)c1S(=O)(=O)N1CCCC(C(=O)NCc2ccccc2Cl)C1 (stereo unspecified)	-0.4	-6.1	-5.8	-0.9	-8.0	2.3
COc1ccc(C2/C=C\CN(C(=O)Nc3ccc(C(F)(F)F)cc3)CC(=O)N2Cc2ccc(F)cc2)cc1 (stereo unspecified)	nt	-12.2	4.8	93.0*	0.4	-0.6
COc1ccc(CNC(=O)c2cc(=O)c3cc(C)ccc3o2)cc1	-3.1	-16.4	3.6	0.9	2.6	0.2
CC(=O)Nc1cnc(-c2ccccc2O)cn1	-11.9	nt	20.4	nt	nt	-3.2
O=[N+]([O-])c1ccc(Sc2nc3ccccc3o2)c([N+](=O)[O-])c1	-20.5	-43.1	15.2	1.4	33.9	-0.1
